Experiment [1] is described as follows: Caspase-3/7 induction in CHO-K1 cells by small molecules, qHTS assay (AID 1346980). Also: nearly all actives have a fitted effect of over 15% in size. In a few lines:
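Wild-type CHO-K1 cells exposed to compounds for 17hr at 37 C, 5% CO2. Caspase-3/7 activity then measured by Caspase-Glo 3/7 luminescence after 30min at room temperature.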
Background: Quantitative high-throughput screening tests each substance at several concentrations.

Experiment [2] in a line: Caspase-3/7 induction in HepG2 cells by small molecules, qHTS cell viability counter screen (AID 1346981). Also: series mostly up to about 92 µM; nearly all actives have a fitted effect of over 30% in size. In a few lines:
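Treatment of HepG2 cells with DMSO-delivered compounds ran 16 hr at 37 C following a 5-hr pre-incubation of 2,000 cells/well. CellTiter-Fluor fluorescence, read after 1 hr, served as the viability measure in a qHTS format.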

For experiment [3], the target named is Nuclear receptor subfamily 1 group I member 2 (Homo sapiens) (UniProt O75469). Nature of the experiment: Human pregnane X receptor (PXR) small molecule agonists, qHTS assay (AID 1346982). Also: nearly all actives have a fitted effect of over 35% in size. Also: potency is read from the fitted curve at half-maximal effect. In outline: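 Stable HepG2 line reporting PXR-mediated CYP3A4 expression via luciferase. Treatment: 24 hr with compounds in DMSO at 37 C. Detection: ONE-Glo luminescence.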
Nuclear receptor subfamily 1 group I member 2 (Homo sapiens), sequence (O75469 whole entry, looked up): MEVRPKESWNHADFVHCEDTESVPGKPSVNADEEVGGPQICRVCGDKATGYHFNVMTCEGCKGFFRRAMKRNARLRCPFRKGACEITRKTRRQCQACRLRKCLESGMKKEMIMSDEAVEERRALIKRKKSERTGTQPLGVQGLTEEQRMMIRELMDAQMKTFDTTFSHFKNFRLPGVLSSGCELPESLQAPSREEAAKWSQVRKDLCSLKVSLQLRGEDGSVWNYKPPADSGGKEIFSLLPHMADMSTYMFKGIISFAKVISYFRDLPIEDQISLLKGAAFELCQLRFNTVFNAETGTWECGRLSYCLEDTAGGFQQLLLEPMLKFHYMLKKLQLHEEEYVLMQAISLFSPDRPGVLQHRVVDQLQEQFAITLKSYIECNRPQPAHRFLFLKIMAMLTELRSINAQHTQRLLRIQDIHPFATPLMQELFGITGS

The target of experiment [4] is Acetylcholinesterase (Homo sapiens) (UniProt P22303). Nature of the experiment: Acetylcholinesterase (AChE) small molecule antagonists: colormetric cell-based qHTS assay (AID 1347395; calls by dose curve; also: nearly all actives have a fitted effect of over 30% in size; also: potency is read from the fitted curve at half-maximal effect). In a few lines: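 After overnight attachment at 37 C, SH-SY5Y cells get 30 min compound exposure; detection cocktail (acetylthiocholine, DTNB) then incubates 90 min at 37 C, and absorbance reflects AChE-generated thiocholine.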
Acetylcholinesterase (Homo sapiens), sequence (P22303 whole entry, looked up): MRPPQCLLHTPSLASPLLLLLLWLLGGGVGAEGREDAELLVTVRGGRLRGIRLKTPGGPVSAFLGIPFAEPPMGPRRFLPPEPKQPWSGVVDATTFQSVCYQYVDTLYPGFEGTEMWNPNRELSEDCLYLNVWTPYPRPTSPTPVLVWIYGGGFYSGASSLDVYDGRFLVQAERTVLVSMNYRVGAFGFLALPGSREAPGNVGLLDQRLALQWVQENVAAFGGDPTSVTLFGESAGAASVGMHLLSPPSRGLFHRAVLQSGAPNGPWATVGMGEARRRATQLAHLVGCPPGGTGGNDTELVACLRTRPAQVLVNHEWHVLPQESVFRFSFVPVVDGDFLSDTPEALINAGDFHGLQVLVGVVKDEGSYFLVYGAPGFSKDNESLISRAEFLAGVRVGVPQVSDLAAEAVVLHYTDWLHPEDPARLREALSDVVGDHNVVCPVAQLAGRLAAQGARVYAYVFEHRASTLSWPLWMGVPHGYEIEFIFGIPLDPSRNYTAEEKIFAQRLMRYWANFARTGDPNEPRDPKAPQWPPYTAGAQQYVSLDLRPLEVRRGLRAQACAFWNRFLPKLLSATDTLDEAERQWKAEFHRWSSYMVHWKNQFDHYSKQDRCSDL

Experiment [5] shares this target. Nature of the experiment: Acetylcholinesterase (AChE) small molecule antagonists: enzyme-based qHTS assay (AID 1347397; calls by dose curve; also: nearly all actives have a fitted effect of over 55% in size; also: potency is read from the fitted curve at half-maximal effect). As to conditions: Potency: AChE enzyme activity inhibition. In a few lines:
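Colorimetric DTNB read-out of thiocholine released from acetylthiocholine by recombinant human AChE (50 mU/mL as dispensed). Compounds were preincubated 30 min at RT before substrate/DTNB addition, with a 10 min RT reaction.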

For experiment [6] the target is unchanged. Put plainly: Acetylcholinesterase (AChE) small molecule antagonists: fluorescence cell-based qHTS assay (AID 1347398; calls by dose curve; also: nearly all actives have a fitted effect of over 50% in size; also: potency is read from the fitted curve at half-maximal effect). To be noted: Potency: AChE activity. In outline: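 SH-SY5Y, 2,000 cells/well, attached overnight; cmpd 30 min 37 C; acetylthiocholine/Thiolite Green cocktail 40 min RT; fluorescence Ex/Em 490/520 nm.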
In experiment [7] the target is Cytochrome P450 2C19 (Homo sapiens) (UniProt P33261). Nature of the experiment: Cytochrome P450 Family 2 Subfamily C Member 19 (CYP2C19) small molecule antagonists: luciferase reporter qHTS assay (AID 1671197). Also: nearly all actives have a fitted effect of over 65% in size. Also: potency is read from the fitted curve at half-maximal effect. In a few lines:
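Quantitative high-throughput screen of the Tox21 library using CYP2C19 with proluciferin substrate. Reaction: NADPH regeneration, 37C, 1 h, after 10 min compound preincubation at room temperature. Readout: luminescence.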
(In general: Reporter assays use an easily measured gene product as a stand-in for the process of interest.)

In experiment [8] the target is Cytochrome P450 2C9 (Homo sapiens) (UniProt P11712). Put plainly: Cytochrome P450 Family 2 Subfamily C Member 9 (CYP2C9) small molecule antagonists: luciferase reporter qHTS assay (AID 1671198). Also: nearly all actives have a fitted effect of over 50% in size. Also: potency is read from the fitted curve at half-maximal effect. In outline: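 P450-Glo proluciferin substrate with CYP2C9 enzyme; 10 min RT preincubation, then NADPH regeneration 1 h at 37C; luciferin detection reagent 20 min RT, luminescence in relative luminescence units.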
Cytochrome P450 2C9 (Homo sapiens), sequence (P11712 whole entry, looked up): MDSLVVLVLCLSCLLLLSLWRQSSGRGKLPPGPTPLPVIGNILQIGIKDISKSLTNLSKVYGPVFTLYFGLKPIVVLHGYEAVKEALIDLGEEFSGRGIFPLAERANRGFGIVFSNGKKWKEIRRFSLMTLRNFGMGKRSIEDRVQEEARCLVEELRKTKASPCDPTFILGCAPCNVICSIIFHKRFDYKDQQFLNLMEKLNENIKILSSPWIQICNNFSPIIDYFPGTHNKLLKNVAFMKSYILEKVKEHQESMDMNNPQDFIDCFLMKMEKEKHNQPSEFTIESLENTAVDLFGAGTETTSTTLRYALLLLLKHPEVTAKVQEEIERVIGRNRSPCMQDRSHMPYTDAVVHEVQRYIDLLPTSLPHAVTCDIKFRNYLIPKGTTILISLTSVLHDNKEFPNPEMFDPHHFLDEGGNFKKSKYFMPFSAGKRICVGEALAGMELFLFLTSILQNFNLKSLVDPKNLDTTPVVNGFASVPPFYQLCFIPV

The target in experiment [9] is Cytochrome P450 1A2 (Homo sapiens) (UniProt P05177). Nature of the experiment: Cytochrome P450 Family 1 Subfamily A Member 2 (CYP1A2) small molecule antagonists: luciferase reporter qHTS assay (AID 1671199). Also: nearly all actives have a fitted effect of over 50% in size. Also: potency is read from the fitted curve at half-maximal effect. In outline: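 Read-out is luminescence from luciferin detection reagent (20 min) proportional to CYP1A2 activity; compounds in DMSO preincubated 10 min with enzyme and proluciferin substrate, then NADPH regeneration solution, 1 h, room temperature.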
Cytochrome P450 1A2 (Homo sapiens), sequence (P05177 whole entry, looked up): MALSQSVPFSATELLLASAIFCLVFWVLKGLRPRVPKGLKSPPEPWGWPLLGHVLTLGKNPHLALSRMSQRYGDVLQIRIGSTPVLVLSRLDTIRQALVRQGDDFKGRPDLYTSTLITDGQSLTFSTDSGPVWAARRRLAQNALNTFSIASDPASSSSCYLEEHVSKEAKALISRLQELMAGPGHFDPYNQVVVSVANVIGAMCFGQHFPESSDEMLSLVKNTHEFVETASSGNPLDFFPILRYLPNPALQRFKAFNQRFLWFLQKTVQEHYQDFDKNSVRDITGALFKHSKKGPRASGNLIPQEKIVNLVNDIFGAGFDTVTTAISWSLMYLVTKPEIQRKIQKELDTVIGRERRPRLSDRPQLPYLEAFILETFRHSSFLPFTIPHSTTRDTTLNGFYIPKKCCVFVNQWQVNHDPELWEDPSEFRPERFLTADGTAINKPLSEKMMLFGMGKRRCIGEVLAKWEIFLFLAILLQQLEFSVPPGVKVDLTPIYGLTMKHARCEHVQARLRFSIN

The target in experiment [10] is Voltage-gated inwardly rectifying potassium channel KCNH2 (Homo sapiens) (UniProt Q12809). Put plainly: Human Ether-a-go-go-Related Gene (hERG) channel small molecule antagonists: fluorescence cell-based qHTS assay (AID 1671200).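 Also: hERG-expressing U2OS cells given a thallium stimulus after FluxOR II dye loading; series mostly up to about 77 µM; nearly all actives have a fitted effect of over 50% in size.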 In outline:
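In this thallium-flux screen, overnight-cultured U2OS cells bearing the channel are dye-loaded in darkness for an hour, rested 10 min at room temperature, and then monitored kinetically at 480/540 nm for two minutes post-stimulus.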
A general note: hERG is a cardiac potassium channel; its block is linked to QT prolongation.

In experiment [11] the target is Cytochrome P450 3A4 (Homo sapiens) (UniProt P08684). Put plainly: Cytochrome P450 Family 3 Subfamily A Member 4 (CYP3A4) small molecule antagonists: luciferase reporter qHTS assay (AID 1671201). Also: nearly all actives have a fitted effect of over 50% in size. Also: potency is read from the fitted curve at half-maximal effect. In a few lines:
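CYP3A4 activity was followed with a P450-Glo proluciferin substrate. Test compounds in DMSO were preincubated 10 min; NADPH regeneration then ran 1 h, and light output was read 20 min after detection reagent.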

Experiment [12] deals with Cytochrome P450 2D6 (Homo sapiens) (UniProt P10635). Put plainly: Cytochrome P450 Family 2 Subfamily D Member 6 (CYP2D6) small molecule antagonists: luciferase reporter qHTS assay (AID 1671196). Also: nearly all actives have a fitted effect of over 50% in size. Also: potency is read from the fitted curve at half-maximal effect. In a few lines:
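Chemicals tested for interference with CYP2D6 activity; proluciferin substrate, NADPH regeneration, 1 h at room temperature, luminescent detection.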

The target in experiment [13] is Acetylcholinesterase (Homo sapiens) (UniProt P22303). Nature of the experiment: Acetylcholinesterase (AChE) small molecule antagonists: enzyme-based qHTS assay with human liver microsomes (AID 1347399; calls by dose curve; also: nearly all actives have a fitted effect of over 60% in size). To be noted: Potency: qHTS inhibition. In a few lines: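 Recombinant human AChE (50 mU/mL in the enzyme mix) and human liver microsomes (0.25 mg/mL final) were preincubated with compound and NADPH (0.25 mg/mL final) for 30 min at 37 C. Acetylthiocholine/DTNB was then added; thiocholine was read colorimetrically after 10 min at room temperature.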

Experiment [14] concerns the target Nuclear receptor subfamily 1 group I member 2 (Rattus norvegicus) (UniProt Q9R1A7). Nature of the experiment: Rat pregnane X receptor (rPXR) activation by small molecules, qHTS assay (AID 1346983). Also: nearly all actives have a fitted effect of over 20% in size. To be noted: rPXR luciferase reporter cells, One-Glo luminescence, 24 h; stronger effect = higher value. In outline: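 Cell-based rPXR activation assay: rPXR cells, 2,000 per well, rested 5hr at 37 C, then exposed to compounds in DMSO for 24 hr at 37 C. Luciferase activity read by One-Glo luminescence after 30 min at room temperature.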

The target of experiment [15] is Nuclear receptor subfamily 1 group I member 2 (Homo sapiens) (UniProt O75469). Nature of the experiment: CYP3A4 induction through human pregnane X receptor (PXR) by small molecules, qHTS assay (AID 1346984). Also: nearly all actives have a fitted effect of over 40% in size. In outline:
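After 24 h at 37C with compound, DPX-2 cells (HepG2, co-transfected PXR response element and CYP3A4 promoter-luciferase) got 3uM final P450-Glo Luciferin-IPA for 3 h; One-Glo luminescence followed.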

The target is the same in experiment [16]. Put plainly: Human pregnane X receptor (PXR) activation by small molecules, qHTS assay (AID 1346985). Also: nearly all actives have a fitted effect of over 40% in size. In outline:
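DPX-2 cells (HepG2 co-transfected with a PXR response element and a CYP3A4-promoter luciferase construct) were seeded at 2,000 per well, rested 5 hr at 37C, then exposed to DMSO-dissolved compounds for 24 hr. Activation was read as luciferase luminescence.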

SMILES strings stand for the structures. “And” between values parts separate entries of the source, which are not always exact repeats. Identical values can stand only once. Records with an inconclusive call do not appear. The source holds several records for some structures; these can differ, active in one and inactive in another. The source made the active and inactive calls. Unless noted, calls follow the shape of the dose curve; as a rule, active = well fitted curve in the direction sought with a large enough effect in the repeat runs; inconclusive = weak or mixed curves; inactive = no such curve, though single readings can be large; an effect the other way counts as inactive or inconclusive.
% is scaled to controls: 0 for no effect and ±100 for the full control effect.

Cytochrome P450 2D6 (Homo sapiens), sequence (P10635 whole entry, looked up): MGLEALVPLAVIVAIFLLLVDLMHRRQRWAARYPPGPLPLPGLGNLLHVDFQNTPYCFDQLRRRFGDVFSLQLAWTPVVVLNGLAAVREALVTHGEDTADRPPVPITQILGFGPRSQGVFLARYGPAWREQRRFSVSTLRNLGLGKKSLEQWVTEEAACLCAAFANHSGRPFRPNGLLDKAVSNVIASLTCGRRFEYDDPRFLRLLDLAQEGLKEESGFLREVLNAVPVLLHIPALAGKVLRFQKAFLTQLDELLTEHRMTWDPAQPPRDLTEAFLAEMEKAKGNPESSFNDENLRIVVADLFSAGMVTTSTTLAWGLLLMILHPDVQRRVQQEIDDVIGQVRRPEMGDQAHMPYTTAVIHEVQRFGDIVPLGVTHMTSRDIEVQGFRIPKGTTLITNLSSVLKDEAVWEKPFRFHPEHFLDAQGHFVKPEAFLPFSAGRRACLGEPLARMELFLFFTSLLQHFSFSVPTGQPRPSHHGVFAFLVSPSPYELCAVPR
Cytochrome P450 2C19 (Homo sapiens), sequence (P33261 whole entry, looked up): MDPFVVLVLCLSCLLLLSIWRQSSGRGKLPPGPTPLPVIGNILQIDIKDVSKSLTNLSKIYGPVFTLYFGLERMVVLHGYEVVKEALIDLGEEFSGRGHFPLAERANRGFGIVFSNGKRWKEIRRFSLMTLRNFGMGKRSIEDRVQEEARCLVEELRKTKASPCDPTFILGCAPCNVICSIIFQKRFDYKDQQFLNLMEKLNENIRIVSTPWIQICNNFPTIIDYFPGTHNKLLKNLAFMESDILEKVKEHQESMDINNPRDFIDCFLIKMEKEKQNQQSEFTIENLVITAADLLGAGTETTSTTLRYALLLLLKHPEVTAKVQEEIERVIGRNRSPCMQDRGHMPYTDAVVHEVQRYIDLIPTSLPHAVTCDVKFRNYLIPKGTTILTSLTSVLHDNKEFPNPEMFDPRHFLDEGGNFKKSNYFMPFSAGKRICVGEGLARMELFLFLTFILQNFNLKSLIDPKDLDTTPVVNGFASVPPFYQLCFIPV
Voltage-gated inwardly rectifying potassium channel KCNH2 (Homo sapiens), sequence (Q12809 whole entry, looked up): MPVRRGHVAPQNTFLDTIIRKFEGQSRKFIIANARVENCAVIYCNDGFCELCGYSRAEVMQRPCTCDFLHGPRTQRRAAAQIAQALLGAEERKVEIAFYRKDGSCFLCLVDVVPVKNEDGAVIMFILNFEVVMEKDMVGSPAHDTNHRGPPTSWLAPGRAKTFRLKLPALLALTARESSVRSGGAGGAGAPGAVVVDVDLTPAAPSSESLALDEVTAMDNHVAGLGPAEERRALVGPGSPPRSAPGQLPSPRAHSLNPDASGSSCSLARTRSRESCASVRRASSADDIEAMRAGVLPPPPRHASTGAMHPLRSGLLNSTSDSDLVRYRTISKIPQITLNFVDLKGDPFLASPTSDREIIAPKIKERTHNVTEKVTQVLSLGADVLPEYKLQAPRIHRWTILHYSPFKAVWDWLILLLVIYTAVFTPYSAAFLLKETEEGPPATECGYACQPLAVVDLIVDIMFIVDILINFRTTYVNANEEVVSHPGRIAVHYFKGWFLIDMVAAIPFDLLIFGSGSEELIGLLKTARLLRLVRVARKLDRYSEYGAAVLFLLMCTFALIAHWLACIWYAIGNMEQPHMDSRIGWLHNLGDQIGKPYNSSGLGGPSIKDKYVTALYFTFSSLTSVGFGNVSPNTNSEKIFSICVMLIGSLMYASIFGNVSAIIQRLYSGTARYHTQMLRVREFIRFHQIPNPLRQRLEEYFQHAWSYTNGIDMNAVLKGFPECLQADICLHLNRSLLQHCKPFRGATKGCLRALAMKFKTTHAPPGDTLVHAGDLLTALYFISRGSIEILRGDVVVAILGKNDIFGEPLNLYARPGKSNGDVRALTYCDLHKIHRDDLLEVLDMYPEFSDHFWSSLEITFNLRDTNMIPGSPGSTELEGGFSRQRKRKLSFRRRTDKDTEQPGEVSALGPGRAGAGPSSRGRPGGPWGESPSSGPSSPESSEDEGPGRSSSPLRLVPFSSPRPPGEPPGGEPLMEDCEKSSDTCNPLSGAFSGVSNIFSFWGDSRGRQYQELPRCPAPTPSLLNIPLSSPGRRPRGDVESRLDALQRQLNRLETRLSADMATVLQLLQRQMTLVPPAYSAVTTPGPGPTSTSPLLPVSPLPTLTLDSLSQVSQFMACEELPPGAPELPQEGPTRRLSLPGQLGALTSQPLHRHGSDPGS
Cytochrome P450 3A4 (Homo sapiens), sequence (P08684 whole entry, looked up): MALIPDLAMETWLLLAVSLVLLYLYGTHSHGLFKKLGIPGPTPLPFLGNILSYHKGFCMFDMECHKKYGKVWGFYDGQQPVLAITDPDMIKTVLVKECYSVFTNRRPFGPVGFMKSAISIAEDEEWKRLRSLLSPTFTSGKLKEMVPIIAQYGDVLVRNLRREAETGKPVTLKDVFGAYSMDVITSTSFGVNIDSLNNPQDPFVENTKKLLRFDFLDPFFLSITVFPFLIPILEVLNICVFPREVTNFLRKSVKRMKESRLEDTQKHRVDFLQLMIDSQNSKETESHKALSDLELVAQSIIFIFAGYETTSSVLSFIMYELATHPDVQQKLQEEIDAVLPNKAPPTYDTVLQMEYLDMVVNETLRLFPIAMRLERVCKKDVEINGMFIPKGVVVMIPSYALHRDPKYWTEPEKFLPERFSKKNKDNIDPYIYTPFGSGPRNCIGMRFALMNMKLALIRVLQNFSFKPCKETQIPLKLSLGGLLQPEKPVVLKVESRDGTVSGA

In the case of `Nc1ccc(Cc2ccc(N)cc2)cc1`, the result in experiment [1] was inactive. Further, the Potency result in [2], in experiment [4], in [5], in [6] and in experiment [10] was “inactive” throughout. The Potency is 60.1 µM (active) and inactive in experiment [3]; 35 µM (active) and inactive in experiment [7]; 31.2 µM (active) and inactive in experiment [8]; 39.3 µM (active) and 35.6 µM (active) in [9]; 6.99 µM (active) and 3.99 µM (active) in experiment [11].
Turning to `CNC(=O)Oc1ccccc1OC(C)C`, in experiment [1], the molecule was classed as inactive. In addition, the Potency entry in experiment [2], in experiment [3], in [12], in [7], in [10] and in experiment [11] was “inactive” throughout. Further, the Potency in [4] is 2 µM (active) and 2.24 µM (active); in experiment [5], 3.18 µM (active) and 3.17 µM (active); in experiment [6], 798 nM (active) and 1.59 µM (active); in experiment [9], 35.6 µM (active).
Turning to `ClCc1cccnc1`, in experiment [1], the molecule was called inactive. Besides, the Potency entry in experiment [2], in experiment [3], in experiment [5], in experiment [6], in experiment [13] and in [12] was “inactive” in each case. The Potency entry in experiment [10] and in experiment [11] was “inactive” each time. The Potency is 69.8 µM (active) and inactive in experiment [7]; 62.2 µM (active) and inactive in experiment [9].
Regarding `O=NN1CCCC1`, the molecule was called inactive in experiment [1]. For the same molecule, the Potency result in [2], in experiment [3], in experiment [5], in experiment [6], in experiment [13] and in [12] was “inactive” in each case. The Potency result in [8], in experiment [10] and in [11] was “inactive” each time. The Potency in [7] was 33.2 µM (active) and inactive; in experiment [9], 33.2 µM (active) and inactive.
Consider `COP(N)(=O)SC` (stereo unspecified), for which the result in experiment [1] was inactive. For the same molecule, the Potency entry in experiment [2], in experiment [3], in experiment [13], in [9], in experiment [10] and in experiment [11] was “inactive” each time. Besides, in experiment [7], the Potency is 39.3 µM (active) and inactive.
With `CC(C)C#N`, in experiment [1], the molecule was called inactive. The Potency entry in experiment [2], in [3], in experiment [5], in experiment [6], in experiment [13] and in [8] was “inactive” each time. Also, the Potency entry in experiment [9], in [10] and in experiment [11] was “inactive” throughout. In addition, the Potency in [7] was 67.3 µM (active) and inactive.
With `CCCCCCCCCCCC#N`, in experiment [1], the molecule was called inactive. Also, the Potency entry in experiment [2], in [3], in experiment [4], in [5], in experiment [6] and in experiment [12] was “inactive” each time. The Potency result in [9] and in [11] was “inactive” throughout. Further, in experiment [7], the Potency was 18 µM (active) and inactive.
In the case of `O=[N+]([O-])c1ccc([As](=O)(O)O)cc1`, the result in experiment [1] and in experiment [15] was inactive. Further, the Potency result in [3], in experiment [16], in experiment [4], in [5], in experiment [6] and in experiment [7] was “inactive” each time. In addition, the Potency entry in experiment [8], in experiment [9] and in experiment [11] was “inactive” throughout. The max activation in [14] is -0.802% (inactive).
As for `NCCc1ccc(O)cc1`, in experiment [1], the molecule was classed as inactive. Also, the Potency result in experiment [2], in experiment [3], in experiment [5], in experiment [6] and in experiment [13] was “inactive” in each case. The Potency in experiment [12] was 25 µM (active) and 7.76 µM (active); in [7], 49.9 µM (active) and inactive; in [9] it was 39.6 µM (active) and inactive.
As to `ClCCBr`, the call in experiment [1] was inactive. Also, the Potency result in [2], in experiment [3], in [5], in experiment [6], in experiment [13] and in experiment [9] was “inactive” each time. Moreover, the Potency entry in experiment [10] and in [11] was “inactive” each time. The Potency was 35.5 µM (active) and inactive in experiment [12]; 79.4 µM (active) and inactive in [7].

For the origin of these results see PubChem BioAssay (Tox21).
